# Results as given in PubChem BioAssay.
# Activity calls are given as the source filed them.
# How the values were obtained:
# [1] = system: PRMT1 (protein arginine N-methyltransferase 1); test: small molecules binding arginine methyltransferase PRMT1 – biochemical, small-molecule microarray, 635 nm fluorescence, primary screen (AID 1088); conditions: higher = more signal;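 also: binding of Prmt1 protein to compounds spotted on small-molecule microarray slides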
# [2] = growth effects on S. cerevisiae YJM789 – YJM789 clinical isolate, OD600, 24 h, basal, primary screen (AID 1089); conditions: higher = more signal, called active from +8 up or from −8 down;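 also: growth of clinical yeast isolate S. cerevisiae YJM 789 seeded 1000 cells per well; test concentration not given here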
# [3] = S. pombe growth modifiers, basal conditions – strain 972, OD600, 24 h, no modulator, primary screen (AID 1090);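 also: basal condition with compound alone and no growth modifier present; test concentration not given here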; conditions: S. pombe 972 growth, higher = more signal, called active from +8 up or from −8 down
# [4] = budding yeast growth modifiers under rapamycin – strain BY4716, OD600, 96 h, primary screen (AID 1091); also: test concentration not given here; conditions: S. cerevisiae BY4716 + rapamycin, higher = more signal, called active from +8 up or from −8 down
# [5] = molecular target: Torsin-1A-interacting protein 2 (Homo sapiens) (UniProt Q8NFQ8); test: small molecules binding lysate-expressed LULL1 – cell lysate, human LULL1 lysate, 635/667 nm fluorescence, primary screen (AID 1092); conditions: small-molecule microarray, hLULL1 lysate binding, 635 nm fluorescence; higher = more signal;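 also: probe is lysate of COS7 cells overexpressing human LULL1; score merges per-feature 667 nm fluorescence with signal-to-noise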
# [6] = optical density change of DRC41 E. coli – strain DRC41, OD650, 24 h, E. coli filamentation project, primary screen (AID 1093);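 also: MC1000 strain lacking acrAB efflux and sulA so SOS filamentation is blocked; test concentration not given here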; conditions: E. coli DRC41 growth, higher = more signal, called active from +8 up or from −8 down
# [7] = probe aLefty2 binding to arrayed compounds – biochemical, biotinylated probe, 635/667 nm fluorescence, primary screen (AID 1094); conditions: small-molecule microarray, higher = more signal;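 also: score merges spot fluorescence near 667 nm with spot signal-to-noise ratio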
# [8] = system: Noggin (protein binding on small-molecule microarray); test: small molecules binding Noggin protein – biochemical, 635/667 nm fluorescence, primary screen (AID 1095); conditions: 635 nm fluorescence, higher = more signal;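 also: score merges 667 nm feature fluorescence with signal to noise over triplicate slides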
# [9] = molecular target: Neurogenic locus notch homolog protein 3 (Homo sapiens) (UniProt Q9UM47); test: small molecules binding NOTCH3 protein – biochemical, 635/667 nm fluorescence, primary screen (AID 1096); conditions: small-molecule microarray, 635 nm fluorescence, higher = more signal
# [10] = probe aEGFR binding to arrayed compounds – biochemical, biotinylated probe, 635/667 nm fluorescence, primary screen (AID 1097); conditions: small-molecule microarray, higher = more signal;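 also: probe is a biotinylated anti-EGFR antibody binding compounds printed on slides; score combines fluorescence near 667 nm and signal to noise of each spot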
# [11] = system: Plasmodium falciparum Sir2 (PF13_0152, Sir2A); test: Plasmodium falciparum Sir2A binding compounds – biochemical, small-molecule microarray, 635 nm fluorescence, primary screen (AID 1098); conditions: fluorescence 635 nm, higher = more signal;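 also: score merges spot fluorescence intensity with its signal-to-noise ratio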
# [12] = probe aDKK1 binding to arrayed compounds – biochemical, biotinylated probe, 635/667 nm fluorescence, primary screen (AID 1099); conditions: small-molecule microarray, higher = more signal;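 also: score merges 667nm spot fluorescence with signal to noise across triplicate slides; reference of the scale not given here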
# [13] = probe aCHRDL2 binding to arrayed compounds – biochemical, biotinylated probe, 635/667 nm fluorescence, primary screen (AID 1100); conditions: small-molecule microarray, higher = more signal
# [14] = change in splice reporter luminescence, either direction, cell-based, HEK293, spliceosome inhibition project, primary screen (AID 1101); conditions: HEK293 splicing luciferase reporter, 24 h, higher = more signal, called active from +8 up or from −8 down;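 also: HEK293 cells carrying a splicing-competent luciferase reporter gene; test concentration not given here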
# [15] = molecular target: Fibroblast growth factor 10 (Homo sapiens) (UniProt O15520); test: compounds binding fibroblast growth factor 10 – biochemical, small-molecule microarray, 635 nm fluorescence, primary screen (AID 1102); conditions: FGF10 binding, fluorescence 635 nm, higher = more signal
# [16] = system: glycogen synthase kinase-3 (GSK3A per assay name; protocol says GSK3B); test: compounds binding glycogen synthase kinase-3 – biochemical, small-molecule microarray, 635 nm fluorescence, GSK3A, primary screen (AID 1103); conditions: fluorescence 635 nm, higher = more signal; also: the record names both GSK3A and GSK3B
# [17] = molecular target: Epidermal growth factor receptor (Homo sapiens) (UniProt P00533); test: compounds binding epidermal growth factor receptor – biochemical, small-molecule microarray, 635 nm fluorescence, primary screen (AID 1104); conditions: EGFR binding, higher = more signal;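 also: score merges 667 nm emission intensity with spot signal to noise over triplicate slides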
# [18] = molecular target: Follistatin-related protein 3 (Homo sapiens) (UniProt O95633); test: compounds binding follistatin-related protein 3 – biochemical, small-molecule microarray, 635 nm fluorescence, primary screen (AID 1105); conditions: FSTL3 binding, higher = more signal;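 also: score merges emission near 667 nm and signal to noise per printed spot across three slides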
# [19] = molecular target: Dickkopf-related protein 1 (Homo sapiens) (UniProt O94907); test: small molecules binding DKK1 protein – biochemical, small-molecule microarray, 635 nm fluorescence scan, primary screen (AID 1106); conditions: higher = more signal;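 also: score merges emission near 667 nm with signal to noise over three replicate slides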
# [20] = system: Inhibin beta A chain (activin A); test: small molecules binding activin A – biochemical, small-molecule microarray, 635 nm fluorescence scan, primary screen (AID 1107); conditions: INHBA, higher = more signal;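 also: mouse activin A protein probed at 4.33 µg/mL on printed slides; score merges bound-protein fluorescence near 667 nm with spot signal-to-noise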
# Sequence of Neurogenic locus notch homolog protein 3 (Homo sapiens) (Q9UM47 whole entry, looked up): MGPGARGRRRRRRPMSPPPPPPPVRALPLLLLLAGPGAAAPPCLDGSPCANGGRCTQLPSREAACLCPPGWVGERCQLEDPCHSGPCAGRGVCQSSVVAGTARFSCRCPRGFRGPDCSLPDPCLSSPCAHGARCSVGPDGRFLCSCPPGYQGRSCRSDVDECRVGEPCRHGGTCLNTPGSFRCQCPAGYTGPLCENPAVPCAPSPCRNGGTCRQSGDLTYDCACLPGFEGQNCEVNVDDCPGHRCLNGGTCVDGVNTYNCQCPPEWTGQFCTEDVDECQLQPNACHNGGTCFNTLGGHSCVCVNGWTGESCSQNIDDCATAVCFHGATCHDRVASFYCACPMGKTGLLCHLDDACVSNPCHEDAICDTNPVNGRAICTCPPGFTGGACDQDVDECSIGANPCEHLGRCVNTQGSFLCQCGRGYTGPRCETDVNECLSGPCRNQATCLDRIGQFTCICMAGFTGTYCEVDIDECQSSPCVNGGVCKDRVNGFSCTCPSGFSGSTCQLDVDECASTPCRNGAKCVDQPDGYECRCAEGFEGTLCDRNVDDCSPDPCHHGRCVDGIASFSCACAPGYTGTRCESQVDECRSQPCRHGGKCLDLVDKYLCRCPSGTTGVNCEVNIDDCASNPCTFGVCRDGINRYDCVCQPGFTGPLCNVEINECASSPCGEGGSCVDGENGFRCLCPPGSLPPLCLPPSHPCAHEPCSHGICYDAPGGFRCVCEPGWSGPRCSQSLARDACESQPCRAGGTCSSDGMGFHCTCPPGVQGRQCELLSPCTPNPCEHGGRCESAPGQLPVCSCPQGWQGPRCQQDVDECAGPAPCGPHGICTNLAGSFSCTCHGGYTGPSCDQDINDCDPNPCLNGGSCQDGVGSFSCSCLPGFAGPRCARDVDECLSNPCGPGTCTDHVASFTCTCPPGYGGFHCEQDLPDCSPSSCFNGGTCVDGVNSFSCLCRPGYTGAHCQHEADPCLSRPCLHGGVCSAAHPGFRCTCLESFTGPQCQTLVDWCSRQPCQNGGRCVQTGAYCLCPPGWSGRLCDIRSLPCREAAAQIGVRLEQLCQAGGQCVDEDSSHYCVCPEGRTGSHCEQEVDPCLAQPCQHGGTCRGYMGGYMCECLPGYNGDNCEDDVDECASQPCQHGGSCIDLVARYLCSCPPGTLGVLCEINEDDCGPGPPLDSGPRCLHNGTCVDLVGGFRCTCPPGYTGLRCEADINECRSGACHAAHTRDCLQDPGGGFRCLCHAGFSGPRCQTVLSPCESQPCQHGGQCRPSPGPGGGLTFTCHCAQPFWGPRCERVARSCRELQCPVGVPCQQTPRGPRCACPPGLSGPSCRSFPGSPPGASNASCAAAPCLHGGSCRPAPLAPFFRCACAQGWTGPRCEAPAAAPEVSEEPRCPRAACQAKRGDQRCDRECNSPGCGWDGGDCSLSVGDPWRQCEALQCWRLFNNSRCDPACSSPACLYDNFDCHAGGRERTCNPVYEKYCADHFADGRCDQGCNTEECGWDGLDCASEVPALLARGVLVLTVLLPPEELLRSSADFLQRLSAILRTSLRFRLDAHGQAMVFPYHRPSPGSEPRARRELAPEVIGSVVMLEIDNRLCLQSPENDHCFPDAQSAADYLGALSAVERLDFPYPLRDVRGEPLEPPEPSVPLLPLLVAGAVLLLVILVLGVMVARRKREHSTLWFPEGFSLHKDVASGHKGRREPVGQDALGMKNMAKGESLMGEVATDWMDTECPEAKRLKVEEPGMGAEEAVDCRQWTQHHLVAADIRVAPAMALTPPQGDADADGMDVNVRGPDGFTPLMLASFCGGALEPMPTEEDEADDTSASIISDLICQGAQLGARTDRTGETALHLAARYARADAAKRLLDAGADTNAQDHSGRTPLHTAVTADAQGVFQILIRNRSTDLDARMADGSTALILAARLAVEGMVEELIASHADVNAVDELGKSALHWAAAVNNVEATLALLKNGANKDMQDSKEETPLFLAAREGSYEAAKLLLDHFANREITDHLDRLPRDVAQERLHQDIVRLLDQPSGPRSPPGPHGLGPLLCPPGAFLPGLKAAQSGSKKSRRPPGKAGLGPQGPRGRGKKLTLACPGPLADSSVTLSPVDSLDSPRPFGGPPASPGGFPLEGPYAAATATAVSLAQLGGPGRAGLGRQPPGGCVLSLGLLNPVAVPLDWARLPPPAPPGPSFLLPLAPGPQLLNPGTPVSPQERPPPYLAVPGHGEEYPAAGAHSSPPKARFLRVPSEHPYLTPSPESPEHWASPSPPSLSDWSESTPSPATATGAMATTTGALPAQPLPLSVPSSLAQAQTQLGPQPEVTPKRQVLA
# Sequence of Torsin-1A-interacting protein 2 (Homo sapiens) (Q8NFQ8 whole entry, looked up): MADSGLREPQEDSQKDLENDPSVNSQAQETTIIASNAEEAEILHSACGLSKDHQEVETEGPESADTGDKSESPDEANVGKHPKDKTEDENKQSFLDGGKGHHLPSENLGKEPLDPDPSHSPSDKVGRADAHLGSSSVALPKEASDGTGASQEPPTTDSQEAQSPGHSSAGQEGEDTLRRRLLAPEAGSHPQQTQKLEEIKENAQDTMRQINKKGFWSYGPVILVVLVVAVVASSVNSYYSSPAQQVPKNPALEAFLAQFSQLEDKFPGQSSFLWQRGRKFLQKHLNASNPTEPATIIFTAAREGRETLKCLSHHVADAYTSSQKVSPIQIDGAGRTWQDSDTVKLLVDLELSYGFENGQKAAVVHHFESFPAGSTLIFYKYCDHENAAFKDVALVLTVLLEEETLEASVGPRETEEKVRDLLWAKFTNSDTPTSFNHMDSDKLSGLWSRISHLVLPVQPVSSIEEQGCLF
# Sequence of Fibroblast growth factor 10 (Homo sapiens) (O15520 whole entry, looked up): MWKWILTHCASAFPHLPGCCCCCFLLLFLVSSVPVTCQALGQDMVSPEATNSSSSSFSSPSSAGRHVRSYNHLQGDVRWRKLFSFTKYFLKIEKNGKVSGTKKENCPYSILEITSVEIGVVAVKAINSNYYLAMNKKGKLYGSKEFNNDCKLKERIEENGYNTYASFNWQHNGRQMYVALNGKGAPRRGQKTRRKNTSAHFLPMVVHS
# Sequence of Epidermal growth factor receptor (Homo sapiens) (P00533 whole entry, looked up): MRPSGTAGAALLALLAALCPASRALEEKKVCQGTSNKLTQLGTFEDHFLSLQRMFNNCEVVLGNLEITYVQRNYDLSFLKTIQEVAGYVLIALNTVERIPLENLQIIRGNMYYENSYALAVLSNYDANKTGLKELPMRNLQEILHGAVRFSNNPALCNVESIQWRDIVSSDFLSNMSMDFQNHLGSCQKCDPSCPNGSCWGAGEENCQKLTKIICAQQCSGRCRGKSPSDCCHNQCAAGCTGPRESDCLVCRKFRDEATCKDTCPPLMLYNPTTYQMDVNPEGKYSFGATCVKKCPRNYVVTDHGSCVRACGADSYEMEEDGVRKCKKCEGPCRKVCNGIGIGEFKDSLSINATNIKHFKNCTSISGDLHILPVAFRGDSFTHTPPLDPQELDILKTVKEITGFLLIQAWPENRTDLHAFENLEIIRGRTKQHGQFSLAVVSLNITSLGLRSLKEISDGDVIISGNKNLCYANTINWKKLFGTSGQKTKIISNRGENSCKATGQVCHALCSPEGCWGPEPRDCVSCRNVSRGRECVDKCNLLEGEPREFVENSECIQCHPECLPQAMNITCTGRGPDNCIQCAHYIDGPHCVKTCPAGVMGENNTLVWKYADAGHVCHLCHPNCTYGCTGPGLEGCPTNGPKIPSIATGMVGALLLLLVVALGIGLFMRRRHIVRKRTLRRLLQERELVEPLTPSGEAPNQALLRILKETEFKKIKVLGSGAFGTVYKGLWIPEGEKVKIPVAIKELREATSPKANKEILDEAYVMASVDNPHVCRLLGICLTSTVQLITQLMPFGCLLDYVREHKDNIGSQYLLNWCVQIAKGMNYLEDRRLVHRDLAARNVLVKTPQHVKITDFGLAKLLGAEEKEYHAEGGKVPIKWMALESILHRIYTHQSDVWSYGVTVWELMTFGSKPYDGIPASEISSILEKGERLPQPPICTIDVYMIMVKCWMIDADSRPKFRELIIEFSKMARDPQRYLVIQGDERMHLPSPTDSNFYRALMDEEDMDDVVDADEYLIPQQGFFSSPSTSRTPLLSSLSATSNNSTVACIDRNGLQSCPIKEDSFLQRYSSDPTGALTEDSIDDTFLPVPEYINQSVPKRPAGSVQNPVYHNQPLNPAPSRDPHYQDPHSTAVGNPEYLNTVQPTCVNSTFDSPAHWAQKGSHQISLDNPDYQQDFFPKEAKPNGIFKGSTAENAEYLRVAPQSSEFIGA
# Sequence of Dickkopf-related protein 1 (Homo sapiens) (O94907 whole entry, looked up): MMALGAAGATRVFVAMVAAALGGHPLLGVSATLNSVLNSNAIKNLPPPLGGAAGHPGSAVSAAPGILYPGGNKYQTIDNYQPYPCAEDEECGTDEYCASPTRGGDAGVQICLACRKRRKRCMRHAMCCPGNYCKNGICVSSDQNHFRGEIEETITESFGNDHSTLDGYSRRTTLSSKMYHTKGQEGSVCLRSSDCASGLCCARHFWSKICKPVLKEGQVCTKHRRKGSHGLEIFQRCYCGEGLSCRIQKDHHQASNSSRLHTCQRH
# Sequence of Follistatin-related protein 3 (Homo sapiens) (O95633 whole entry, looked up): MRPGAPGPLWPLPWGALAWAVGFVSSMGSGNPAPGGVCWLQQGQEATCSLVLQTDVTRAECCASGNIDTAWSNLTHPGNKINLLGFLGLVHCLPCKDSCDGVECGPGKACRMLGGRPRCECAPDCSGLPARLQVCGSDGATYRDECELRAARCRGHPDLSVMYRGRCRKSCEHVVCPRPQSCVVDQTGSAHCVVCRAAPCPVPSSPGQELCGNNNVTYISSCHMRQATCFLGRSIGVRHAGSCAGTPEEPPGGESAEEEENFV
SMILES,composite z-score [1],z-score [2],z-score [3],z-score [4],composite z-score [5],z-score [6],composite z-score [7],composite z-score [8],composite z-score [9],composite z-score [10],composite z-score [11],composite z-score [12],composite z-score [13],z-score [14],composite z-score [15],composite z-score [16],composite z-score [17],composite z-score [18],composite z-score [19],composite z-score [20]
COCCOC(=O)N1C(=O)[C@@]2(c3cc(C#CCC(C(=O)OC)C(=O)OC)ccc31)[C@H](c1ccc(OCCO)cc1)N1[C@H](c3ccccc3)[C@H](c3ccccc3)OC(=O)[C@H]1[C@@H]2C(=O)N1CCCCCCC1,1.56,1.9 (inactive),0.911 (inactive),3.67 (inactive),3.6,1.43 (inactive),1.68,1.43,1.06,1.03,1.27,2.5,1.21,-0.915 (inactive),0.778,1.34,1.32,1.66,1.04,1.93
CC(C)CNC(=O)[C@@H]1c2ccccc2C(=O)N(Cc2ccccc2)[C@H]1c1ccc(CO)cc1,0.586,-0.416 (inactive),0.138 (inactive),-0.895 (inactive),3.22,-0.73 (inactive),-0.188,-0.731,-0.677,-0.189,0.0346,0.282,0.96,-0.18 (inactive),-0.787,0.0758,-1.35,-1.38,-1.05,-0.217
CCCCCN1CC=CC23O[C@@H]4C=CCOC(=O)[C@@H]4[C@H]2C(=O)N(CCCCCO)[C@@H]3C1=O (stereo not given in full),0.421,-1.16 (inactive),0.249 (inactive),-1.02 (inactive),1.59,2.58 (inactive),-0.121,-0.361,0.103,-0.167,1.37,-0.181,0.398,-0.522 (inactive),-0.893,-1.15,-0.728,-0.52,-0.63,0.676
